# The list is not random: actives were taken first. Their share in the collection is about 4.3%.
# HSF1 inhib = HSF1 inhibition; NIH3T3-HGL HSE-luciferase, MG132-induced, luminescence 8 h; active compounds read low; activity change, negative = inhibition, % at 7.5 µM (by protocol); 300,000 tested, 0.77% active; AID 2098;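 active = more than half of replicate wells show activity change below -50%, luminescence cut by over half; inconclusive = some wells, but at most half, below -50%; inactive = no replicate well below -50%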;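 also: luciferase reports HSF-1 transcriptional activity via heat shock element; 0% = median of DMSO wells and -100% = zero luminescence signal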
# HSF1 activator = increases HSF-1 driven luciferase reporter signal | NIH3T3-HGL HSF-1 luciferase reporter, MG132, 8 h; 100% = twice DMSO control signal | activation, % at 9 µM | 300,000 tested, 1.7% active;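 active = mean replicate activation of at least 50% with a set share of replicates each reaching 50%; inconclusive = only one of those two conditions met; inactive = mean below 50% and too few replicates reaching it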;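 also: 0% = median of the neutral control wells and 100% = twice that signal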
# Wnt act = activates Wnt/beta-catenin signaling in a reporter cell assay | activator, plate reader | 300,000 tested, 1.2% active | activation, % at 9.35 µM | AID 743398; in the data active = activation above about 30%, passing the limit was not always enough; inconclusive = no clear call, values can overlap the other calls;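 also: 0% = neutral control wells and 100% = positive control wells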
# SMARCA2 activ = SMARCA2 function activation, primary screen. MG213 cells, MMTV-luciferase reporter, dexamethasone, overnight. activation, % at 9.1 µM. 370,000 tested, 1% active. AID 652017; in the data active = activation above about 7.8%;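 also: 0% = vehicle wells and 100% = reference activator wells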
# MITF TRPM1 HTS = activators of MITF-driven TRPM1 promoter activity in SK-MEL-5 cells; activation, % at 12.5 µM; 300,000 tested, 0.75% active; SK-MEL-5 TRPM1-promoter luciferase, 24 h; % of positive control, neutral wells = 0;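 active = mean activation of at least 80% with every replicate also reaching 80%; inconclusive = mean reaches 80% but some replicate falls short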;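 also: 0% = neutral control wells and 100% = parthenolide positive control wells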
# esBAF inh = inhibitors of esBAF chromatin remodeling in mouse ES cells | Bmi1-luciferase knock-in reporter, 24 h; 100% = twice the neutral-well signal | reporter increase, % at 12.5 µM | 350,000 tested, 2% active | AID 602393; in the data active = activation above about 40%; inconclusive = no clear call, values can overlap the other calls;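 also: 0% = median of the plate's neutral control wells and 100% = double that signal; a rise in the Bmi1 reporter signal indicates esBAF inhibition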
# esBAF Ring1 qPCR = esBAF inhibition confirmed by Ring1 de-repression; shares compounds with esBAF inh; fold change at 33 µM; 550 tested, under 10 active; mouse ESC E14, Ring1 mRNA RT-qPCR fold change; AID 743176;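 active = Ring1 gene expression raised more than 2-fold over untreated cells in both replicates at either tested dose; inconclusive = only one replicate above 2-fold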;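 also: Ring1 transcript normalised to actin housekeeping signal by TaqMan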
# Fgf4 repress = esBAF inhibition confirmed by Fgf4 repression; shares compounds with esBAF inh; mouse ESC E14, Fgf4 mRNA qPCR fold change; active compounds read low; Fgf4 expression fold change at 33 µM; 550 tested, 4% active; AID 743177;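 active = Fgf4 expression under 0.8 fold of control in both repeat measurements at one or both tested doses; inconclusive = under 0.8 fold in just a single repeat measurement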;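 also: Fgf4 transcript normalised to actin in duplex TaqMan qPCR; cells exposed to compound for 24 h before lysis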
# Bmi1 derepress = esBAF inhibition confirmed by Bmi1 de-repression; shares compounds with esBAF inh; mouse ESE14 ES cells, Bmi1 mRNA qPCR fold; active compounds read high; fold change at 33 µM; 550 tested, under 10 active; AID 743180;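 active = Bmi1 expression fold change above 6 at either tested concentration, seen in replicate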;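 also: higher fold means more Bmi1 de-repression and stronger esBAF inhibition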
# A549 cytotox = cytotoxicity in A549 cells | shares compounds with esBAF inh | plate reader | cell viability change % (negative = cytotoxic), % at 25 µM, hits read low | 550 tested, under 10 active; call rule not given here
# HepG2 tox SP = kills or reduces viability of HepG2 cells; shares compounds with esBAF inh; HepG2 cytotoxicity, plate reader; active compounds read low; activity change, negative = inhibition, % at 25 µM; 550 tested, 4% active; AID 743189; in the data active = activity change below about -50%
# HEK293 tox SP = kills or reduces viability of HEK293 cells; activity change, negative = inhibition, % at 25 µM, hits read low; shares compounds with esBAF inh; 550 tested, 3% active; HEK293 cytotoxicity, plate reader; in the data active = activity change below about -38%, passing the limit was not always enough
# * = called active by the depositor; ? = inconclusive; / = no result given.
SMILES,HSF1 inhib,HSF1 activator,Wnt act,SMARCA2 activ,MITF TRPM1 HTS,esBAF inh,esBAF Ring1 qPCR,Fgf4 repress,Bmi1 derepress,A549 cytotox,HepG2 tox SP,HEK293 tox SP
CCOc1ccc(/C=C/C(=O)C(C(N)=O)=C2SCCS2)cc1,49,75*,6,5,14,/,/,/,/,/,/,/
O=C1/C(=C/c2cccc3ccccc23)CCCc2ccccc21,27,27,42*,3,52,57*,1.2,1.1,1.2,-11,1,0
CO[C@H]1CN(C)C(=O)c2ccc(NS(=O)(=O)c3ccc(Oc4ccccc4)cc3)cc2OC[C@@H](C)NC[C@H]1C,/,/,/,/,/,-1,/,/,/,/,/,/
COC(=O)c1ccc(-n2c(C)cc(C(=O)COC(=O)CNS(=O)(=O)c3ccc(C)cc3)c2C)cc1,-9,-7,-4,-3,2,/,/,/,/,/,/,/
COc1ccc(C(=O)N=c2sc3ccccc3n2C)cc1OC,/,/,43*,4,79,73*,1.1,0.84,2.3,-6,0,7
CCCNC(=O)N(C)C[C@@H]1Oc2cc(C#CC(C)(C)O)ccc2S(=O)(=O)N([C@H](C)CO)C[C@@H]1C,/,/,/,/,/,3,/,/,/,/,/,/
Cn1c(=O)cc(OCC(=O)NC2CCCCC2)c2ccccc21,0,2,-1,-2,/,-8,/,/,/,/,/,/
O=C(Nc1ccc2c(c1)OCO2)c1cnc(Cl)c(Cl)c1,/,/,-1,5,53,54*,0.97,1.1,1,5,-9,-2
Cn1c(=O)c(/C=C/c2ccccc2)nc2ccccc21,17,45,0,5,43,/,/,/,/,/,/,/
CC(c1ccccc1)c1nnc(NC(=O)Nc2ccccc2F)s1 (stereo unspecified),11,7,0,1,?,80*,1.3,0.88,1.2,-8,-37,-2
COc1ccc2sc(N(CCCN(C)C)C(=O)c3nc4ccccc4s3)nc2c1,-13,-20,4,0,-8,11,/,/,/,/,/,/
C[C@H]1CN([C@@H](C)CO)C(=O)Cc2cc(NC(=O)CCN3CCOCC3)ccc2O[C@H]1CN(C)Cc1ccc(-c2ccccc2)cc1,/,/,/,/,/,2,/,/,/,/,/,/
Cc1noc(C)c1NC(=O)N(C)C[C@H]1OCCCC[C@H](C)Oc2ccc(NC(=O)Nc3ccc(C(F)(F)F)cc3)cc2C(=O)N([C@H](C)CO)C[C@@H]1C,/,/,/,/,/,-6,/,/,/,/,/,/
Cn1cccc1C(=O)NC1CCCCCC1,/,/,17,4,96*,64*,1.1,0.8,1.5,-14,-49,-19
CC1CCN(C(=O)CN2C(=O)c3ccccc3S2(=O)=O)CC1,-7,-1,48*,6,-7,-32,/,/,/,/,/,/
COc1ccc(S(=O)(=O)N(C)C[C@H]2Oc3c(NS(=O)(=O)c4cccs4)cccc3C(=O)N([C@@H](C)CO)C[C@H]2C)cc1,/,/,/,/,/,-5,/,/,/,/,/,/
CCC1CCCCN1C(=O)c1ccc2nc(Cc3ccc(OC)cc3)oc2c1 (stereo unspecified),-1,3,-1,5,?,67*,1,1.2,0.91,7,-11,12
c1ccc(Cn2cnc3ccccc32)cc1,/,/,/,2,63,106*,1.4,1,1.7,0,-24,-10
O=C(Nc1ccc(F)c(Cl)c1)c1cc(C2CCCN(C(=O)C3CC3)C2)on1 (stereo unspecified),/,/,38*,0,/,77*,1.4,0.98,2,-7,-5,-7
COCC(=O)Nc1ccc2c(c1)C(=O)N(C)C[C@H](OC)[C@H](C)CN(Cc1ccccn1)[C@@H](C)CO2,/,/,/,/,/,0,/,/,/,/,/,/
C[C@@H]1CN([C@H](C)CO)C(=O)Cc2cc(NC(=O)Nc3ccc(C(F)(F)F)cc3)ccc2O[C@@H]1CN(C)C(=O)Nc1ccc(F)cc1,/,/,/,/,/,-7,/,/,/,/,/,/
CCCCN(CC)S(=O)(=O)c1ccc(C(=O)N=c2sc3cc(NC(C)=O)ccc3n2C)cc1,-8,-5,-8,-4,-9,/,/,/,/,/,/,/
Cc1nn(Cc2c(F)c(F)c(F)c(F)c2F)c(C)c1NC(=O)c1ccc(COc2cc(Cl)ccc2Cl)cc1,29,32,15,4,26,47*,1.1,1.1,1.4,-13,-5,-14
C(=NOCc1ccccc1)c1cccnc1,/,/,28,1,52,58*,1.2,0.97,1.5,-8,-7,12
C[C@@H]1CN([C@@H](C)CO)C(=O)c2cc(C#CCC3CCCC3)cnc2O[C@@H]1CN(C)S(=O)(=O)c1cccs1,/,/,/,/,/,4,/,/,/,/,/,/
SMILES,HSF1 inhib,HSF1 activator,Wnt act,SMARCA2 activ,MITF TRPM1 HTS,esBAF inh,esBAF Ring1 qPCR,Fgf4 repress,Bmi1 derepress,A549 cytotox,HepG2 tox SP,HEK293 tox SP
Cc1cc(-c2nnco2)c(C)n1-c1ccccc1,6,13,1,3,11,54*,1.1,1,1.5,-17,-22,-19
O=C(C[C@H]1C=C[C@H](NC(=O)NC2CCCCC2)[C@@H](CO)O1)NCc1ccccc1,/,/,/,/,/,3,/,/,/,/,/,/
C[C@H]1CCCCO[C@@H](CN(C)C(=O)Nc2ccc3c(c2)OCO3)[C@@H](C)CN([C@@H](C)CO)C(=O)c2cc(NS(=O)(=O)c3cn(C)cn3)ccc2O1,/,/,/,/,/,-2,/,/,/,/,/,/
CS(=O)(=O)Nc1ccc2c(c1)[C@@H]1C[C@H](CC(=O)NCC3CC3)O[C@@H](CO)[C@@H]1O2,/,/,/,/,/,2,/,/,/,/,/,/
CC(=O)Oc1ccc(-c2cc3ccccc3oc2=O)cc1,16,15,28,1,/,69*,1.2,?,1.2,-5,-1,0
CO[C@@H]1CN(C)C(=O)c2cc(NC(=O)Nc3cccc(F)c3)ccc2OC[C@H](C)N(C(=O)C2CC2)C[C@@H]1C,/,/,/,/,/,-3,/,/,/,/,/,/
COc1ccc(NC(=O)O/N=C/c2ccccc2)cc1,19,26,39*,4,75,53*,1,?,1.7,-9,-34,-9
COc1cc(C(=O)O/N=C(\N)c2cccc([N+](=O)[O-])c2)cc(OC)c1OC,3,17,-1,-4,12,-2,/,/,/,/,/,/
C[C@H]1CN([C@@H](C)CO)S(=O)(=O)c2ccc(-c3ccccc3)cc2O[C@H]1CN(C)C(=O)C1CC1,/,/,/,/,/,3,/,/,/,/,/,/
CC(=O)Nc1cc2c3c(cccc3c1)-c1ccccc1-2,/,/,6,0,34,70*,1.3,?,1.5,-5,27,-7
CC(=O)Nc1ccc(/C=C(\C#N)C(N)=O)cc1,-3,-5,4,1,/,/,/,/,/,/,/,/

# Screening data deposited in PubChem BioAssay by several laboratories.
